According to PubChem BioAssay (Tox21):
Records with an inconclusive call do not appear. The source made the active and inactive calls. Calls follow the shape of the dose curve; as a rule, active = well fitted cell-killing curve with a large enough effect in the repeat runs; inconclusive = weak or mixed curves, or effect the other way; inactive = flat fitted curve, though single readings scatter.

Assay: qHTS RealTime-Glo MT Cell Viability Assay in HEK293 cells - 16 hour (AID 1224872); also: nearly all actives have a fitted effect of over 50% in size; as to activity change, negative = cytotoxicity: top concentration of the series differs between compounds
Conditions: RealTime-Glo luminescence; series mostly up to 76.8 µM; activity change, negative = cytotoxicity: at the top concentration
Description: National Center for Advancing Translational Sciences [NCATS]
NIH Chemical Genomics Center [NCGC]
U.S. Environmental Protection Agency [EPA]
National Institutes of Environmental Health Sciences [NIEHS]
National Toxicology Program [NTP]
U.S. Food and Drug Administration [FDA]
Measure of cell viability is critical in the cell-base assay. Analysis of cell viability is necessary for the characterization of cell responses to cytotoxic drugs and environmental stress. A RealTime-Glo MT Cell Viability Assay to monitor cell viability in real time of continues cell culture during 40 hours of compound treatment was used to screen Tox21 10K library compounds in Hek293 cells. The RealTime-Glo MT Cell Viability Assay is a nonlytic, homogeneous, bioluminescent method to measure cell viability in real time using a simple, plate-based method. The assay involves adding NanoLuc luciferase and a cell-permeant prosubstrate to cells in culture. Viable cells reduce the proprietary prosubstrate to generate a substrate for NanoLuc luciferase. This substrate diffuses from cells into the surrounding culture medium, where it is rapidly used by the NanoLuc Enzyme to produce a luminescent signal. The signal correlates with the number of viable cells, making the assay well suited for cytotoxicity studies.
Tox21 Assay Protocol Summary:
The mixture of Hek293 cell suspension and reagents were dispensed at 600cells/6 ul/well in 1536-well tissue culture treated black solid bottom plates using a Multidrop dispenser. After the assay plates were incubated at a 37 C/5% CO2 incubator for 5 hours, 23 nL of compounds dissolved in DMSO, positive and negative controls was transferred to the assay plate by a pintool work station. The plates were incubated at 37 C for 40 hours. The luminescence intensity were measured at 0h, 8h, 16h, 24h, 32h and 40h time points using ViewLux plate reader during compound treatment.
% is scaled to controls: 0 for no effect and ±100 for the full control effect; potency is read from the fitted curve at half-maximal effect.

Row | SMILES | activity change, negative = cytotoxicity | Potency
1 | CC(C)(C)N | 1.3% (inactive) | –
2 | CCCC1CCCC(=O)O1 (stereo not given) | 0.376% (inactive) | –
3 | CCCCCCCCCCCCSCCOCCO | -9.44% [at 35.3 µM] (inactive) | –
4 | O=[N+]([O-])c1ccc(Cl)cc1Cl | -8.69% (inactive) | –
5 | C/C(=C\C(C)CC(C)CC(C)C)C1CC(=O)OC1=O (stereo not given) | -8.3% (inactive) | –
6 | CC(O)CN (stereo not given) | 1.48% (inactive) | –
7 | CCN(CC)CC(=O)OCC(=O)[C@@]1(O)CC[C@H]2[C@@H]3CCC4=CC(=O)CC[C@]4(C)[C@H]3[C@@H](O)C[C@@]21C | 3.06% [at 35.3 µM] (inactive) | –
8 | C=C[Si]1(C)O[Si](C)(C=C)O[Si](C)(C=C)O[Si](C)(C=C)O1 (stereo not given) | 0.186% (inactive) | –
9 | Sc1nc(S)nc(S)n1 | -1.42% [at 35.3 µM] (inactive) | –
10 | COC(=O)c1cc(Cl)ccc1[N+](=O)[O-] | 12.7% (inactive) | –
11 | CCOc1cc(OCC)c(C(C)=O)cc1OCC | – | 19.2 µM (active)
12 | CC(Cc1ccccc1)(NC(=O)CN)c1ccccc1 (stereo not given) | 0.775% [at 35.3 µM] (inactive) | –
13 | CCc1ccc2c(c1)C(=O)c1ccccc1C2=O | 18.7% (inactive) | –
14 | O=P(c1ccccc1)(c1ccccc1)c1ccccc1 | -11.8% (inactive) | –
15 | Cc1cc(C)c(C)c(O)c1 | 8.96% (inactive) | –
16 | c1ccc(-c2ccc(-c3ccccc3)cc2)cc1 | 0.695% [at 15.8 µM] (inactive) | –
17 | O=[N+]([O-])c1cccc(I)c1 | 0.0549% (inactive) | –
18 | CC(=O)CC/C=C(\C)CC/C=C(\C)CC/C=C(\C)CCC=C(C)C | 0.532% [at 35.3 µM] (inactive) | –
19 | CC(CC(C#N)(c1ccccc1)C(C)C)N(C)C (stereo not given) | 9.35% [at 35.3 µM] (inactive) | –
20 | Cc1ccc(NC=O)c(C)c1 | 17.5% (inactive) | –

Row | SMILES | activity change, negative = cytotoxicity | Potency
21 | Oc1ccc(Oc2ccccc2)cc1 | – | 14.7 µM (active)
22 | Cc1ccc2c(Cl)cc(Cl)c(O)c2n1 | -4.31% [at 35.3 µM] (inactive) | –
23 | COC=O | 11.7% [at 6.97 µM] (inactive) | –
24 | CC(C)Cc1nccs1 | 0.559% (inactive) | –
25 | C[C@H](N)C(=O)N[C@@H](C)C(=O)NC1[C@H]2CN(c3nc4c(cc3F)c(=O)c(C(=O)O)cn4-c3ccc(F)cc3F)C[C@@H]12 (stereo not given in full) | -2.05% [at 35.3 µM] (inactive) | –
26 | Cc1nc(C)c(C)nc1C | 20.3% (inactive) | –
27 | COc1ccnc2c1CCCCC2S(=O)c1nc2ccccc2[nH]1 (stereo not given) | – | 9.52 µM (active)
28 | CCCCOC(=O)CC#N | 6.98% (inactive) | –
29 | CCCCCCCCCC(C)C=O (stereo not given) | 0.891% (inactive) | –
30 | CCCC1CCOC(C)S1 (stereo not given) | 0.7% (inactive) | –
31 | COC(=O)/C=C/C(C)=C\C=C\C(C)=C\C=C\C=C(C)\C=C\C=C(C)\C=C\C(=O)O | 13% (inactive) | –
32 | CCCCCO | 6.01% (inactive) | –
33 | CC(C)=CCC/C(C)=C/C=N/O | -20.7% (inactive) | –
34 | CC1(COc2ccc(CC3SC(=O)NC3=O)cc2)CCCCC1 (stereo not given) | -0.344% [at 35.3 µM] (inactive) | –
35 | OCCCO | 11.3% (inactive) | –
36 | CCOCCn1c(N2CCCN(C)CC2)nc2ccccc21 | -1.67% [at 35.3 µM] (inactive) | –
37 | C=CCCC | -4.03% (inactive) | –
38 | CC(C)(O)C(=O)O | 9.12% (inactive) | –
39 | O=C(Nc1ccccc1)c1cc([N+](=O)[O-])ccc1Cl | -2.54% (inactive) | –
40 | NC(=O)c1ccccc1 | 0.164% (inactive) | –
